Experimental data published in PubChem BioAssay AID743167 (National Center for Advancing Translational Sciences (NCATS), 2013).
Where “and” joins values, the source holds several entries; their conditions need not be identical. Equal values may be shown once. Records with an inconclusive call do not appear. Calls of active or inactive are those of the source. Calls come from the whole dose curve; as a rule, active = well fitted activation curve with a large enough effect; inconclusive = small, poorly fitted or top-dose-only effect; inactive = flat fitted curve, though single readings scatter.

Experiment: Extended Characterization of HPGD Inhibitors: PGE2 Assay in A549 Cells
Conditions: PGE2 HTRF level, 16 h
Source text: The central role of HPGD is to inactivate prostaglandins such as prostaglandin E2 (PGE2) or prostaglandin D2 (PGD2). These prostaglandins are involved in a number of processes, including inflammation, differentiation, and cellular signaling, which makes HPGD an important target for pharmacological intervention. A number of prostaglandins of particular biological interest have been identified as substrates of HPGD. […] Over-production of PGE2 has been reported to promote tumor-associated neovascularization, cell proliferation, and tumor growth. […] In this orthogonal assay, we set out to measure if compounds were able to increase PGE2 production NIH Chemical Genomics Center [NCGC] NIH Molecular Libraries Probe Centers Network [MLPCN] MLPCN Grant: MH084681 Assay Submitter (PI): Structural Genomics Consortium
A549 cells, LNCaP cells or media were dispensed in 384-well plates (ProxiPlate-384 Plus, PerkinElmer, Shelton, CT) at 5,000 cells/9.9 uL/well using a CappAero384 multichannel pipette (Odense, Denmark). Separately on the plate, 10 uL of PGE2 calibration standards at a starting assay concentration of 5,000 pg/mL (1:2 dilution, 12-points, n = 1, prepared in media, Cisbio, Bedford, MA) were dispensed. Compounds (100 nL, final concentration range from 41.9 nM to 100 uM) were transferred using an ATS Acoustic Liquid Dispenser (EDC Biosystems, Fremont, CA). After being mixed using an automated liquid handler (CyBio, Jena, Germany), samples were incubated (37 deg C, 5% CO2, under a humidified atmosphere) for 16 hours. PGE2 labeled conjugates were added to each well, first 5 uL of PGE2-d2, followed by 5 uL of anti-PGE2-cryptate, centrifuged (1,500 rpm, 15 sec) and incubated (RT, protected from light) for 5 hours. Time-resolved fluorescence intensity (320 nm excitation, 615 and 665 nm emission) was measured using an Envision plate reader (PerkinElmer). Data was expressed as the ratio of 665 nm/615 nm emissions. Concentration (pg/mL) of samples were calculated from a 4-parameter logistic calibration curves of the PGE2 standards.

Compound	Potency
Cc1cccc(-n2cnc3cc(C(=O)N4CCCC(C)C4)ccc32)c1 (centres undefined)	9.35 µM (active)
Cc1cc(-c2nnc3n2CCCCC3)c(C)n1-c1cccnc1	1.87 µM (active)
Cc1cc(-c2nnc3n2CCCCC3)c(C)n1-c1ccc(C(C)(C)C)cc1	8.33 µM (active) and 13.2 µM (active)
COC(=O)[C@]12CCC(C)(C)C[C@H]1[C@H]1C(=O)C=C3[C@@]4(C)C=C(C#N)C(=O)C(C)(C)[C@@H]4CC[C@@]3(C)[C@]1(C)CC2	16.6 µM (active)
